# Records with an inconclusive call do not appear. Where a call stands in place of a potency, no number is given. Active and inactive are the calls of the source. The call rests on the fitted dose curve; in most records, active means well fitted cell-killing curve with a large enough effect in the repeat runs; inconclusive means weak or mixed curves, or effect the other way; inactive means flat fitted curve, though single readings scatter.
# Assay: qHTS assay to identify small molecule that activate the aryl hydrocarbon receptor (AhR) signaling pathway - cell viability counter screen (AID 743086);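 further: HepG2 liver cells carrying the AhR DRE luciferase reporter; nearly all actives have a fitted effect of over 45% in size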
# Conditions: HepG2-AhR-luc viability, CellTiter-Fluor, 24 h; series mostly up to 70.3 µM
# From the text: U.S. Tox21 Program National Center for Advancing Translational Sciences [NCATS] NIH Chemical Genomics Center [NCGC] U.S. Environmental Protection Agency [EPA] National Institutes of Environmental Health Sciences [NIEHS] National Toxicology Program [NTP] U.S. Food and Drug Administration [FDA] Tox21 Assay overview: The Aryl hydrocarbon Receptor (AhR), a member of the family of basic helix-loop-helix transcription factors, is crucial to adaptive responses to environmental changes. AhR mediates cellular responses to environmental pollutants such as aromatic hydrocarbons through induction of phase I and II enzymes but also interacts with other nuclear receptor signaling pathways A cell based HepG2-AhR-luc assay (HG2L7.5c1 cell line, developed by Dr. Michael S. Denison, University of California at Davis) was used to assess the activation of AhR. HepG2 (human hepatocellular carcinoma) cells were stably transfected with an Ah receptor-responsive firefly luciferase reporter gene plasmid containing 20 dioxin responsive elements and luciferase reporter gene. Increased luciferase activity can be used to identify the compounds that induce AhR activation. The cytotoxicity of the compounds screened against the HepG2-AhR-luc cell line was tested in parallel by measuring the cell viability using CellTiter-Fluor assay in the same wells.
# Tox21 Assay Protocol Summary: 4000 cells in 5 uL/well were dispensed into white wall/solid bottom 1536-well plates using a Multidrop Combi (Thermo Fisher Scientific Inc., Waltham, MA) dispenser. After the assay plates were incubated at 37C for 5 h, 23 nL of compound or DMSO vehicle was transferred to the assay plates by a pintool station (Kalypsys, San Diego, CA). The plates were incubated at 37C for 24 hr. For cell viability measurement, 1 ul/well of CellTiter-Fluor reagent (Promega, Madison, WI) was added into the assay plates using a Flying Reagent Dispenser (FRD) (Aurora Discovery, CA),and then the assay plates were incubated at 37C for 30 min. The fluorescence intensity in the plates was measured using a ViewLux plate reader (PerkinElmer, Shelton, CT), followed by the addition of 4 uL of ONE-Glo Luciferase Assay reagent (Promega) using an FRD (Aurora Discovery). After the assay plates were incubated at room temperature for 30 min, luminescence intensity was measured using a ViewLux plate reader (Perkin Elmer).
row,SMILES,Potency
1,CCO[Si](C)(CCCOCC1CO1)OCC (stereo not given),inactive
2,CNC1CCCN(c2c(F)cc3c(=O)c(C(=O)O)cn(C4CC4)c3c2OC)C1 (stereo not given),inactive
3,COc1ccc(/C=C/C(=O)c2ccc(OC)cc2OC)cc1,inactive
4,CCN(CC)CCNC(=O)c1cc(Cl)c(N)cc1OC,inactive
5,CC1CCC(C(C)CS)CC1S (stereo not given),inactive
6,CC[C@H]1OC(=O)[C@H](C)[C@@H](O[C@H]2C[C@@](C)(OC)[C@@H](O)[C@H](C)O2)[C@H](C)[C@@H](O[C@@H]2O[C@H](C)C[C@H](N(C)C)[C@H]2O)[C@](C)(O)C[C@@H](C)/C(=N\OCOCCOC)[C@H](C)[C@@H](O)[C@]1(C)O,inactive
7,Nc1nc(-c2ccc([N+](=O)[O-])cc2)cs1,inactive
8,CC1CCCC(=O)C1=O (stereo not given),inactive
9,Cc1cc(CCC(=O)OCCOCCOCCOC(=O)CCc2cc(C)c(O)c(C(C)(C)C)c2)cc(C(C)(C)C)c1O,inactive
10,CC(=O)OC(C)C[N+](C)(C)C (stereo not given),inactive
11,O=C(O)CCCc1c[nH]c2ccccc12,inactive
12,CCC1CCC(CCC(=O)O)C1 (stereo not given),inactive
13,CSSc1ccoc1C,inactive
14,O=NN(CCCl)C(=O)NCCCl,inactive
15,CC(C)(C)CCCCCCOC(=O)c1ccccc1C(=O)OCCCCCCC(C)(C)C,inactive
16,CCCCCCC(O)CCOC(C)=O (stereo not given),inactive
17,CC(C)(C)S,inactive
18,CCCCCCCCCCCCCCCCCC(=O)OCC(CC)CCCC (stereo not given),inactive
19,CC1CCCO1 (stereo not given),inactive
20,O=C(c1ccccc1)C1CCC1,inactive

row,SMILES,Potency
1,Nc1c(Cl)cc(Cl)cc1[N+](=O)[O-],inactive
2,CCCCCCCCCCCCCOC(=O)CCSCCC(=O)OCCCCCCCCCCCCC,inactive
3,C=CC(=O)NC(C)C,inactive
4,CCCc1nc2c(C)cc(-c3nc4ccccc4n3C)cc2n1Cc1ccc(-c2ccccc2C(=O)O)cc1,inactive
5,CC(C)C(=O)OCCOc1ccccc1,inactive
6,CC1=CC[C@@]23C[C@@H]1C(C)(C)[C@@H]2CC[C@H]3C,inactive
7,CC(C)(C)NCC(O)COc1cccc2c1C[C@H](O)[C@H](O)C2 (stereo not given in full),inactive
8,N[C@@H](Cc1cc(I)c(O)c(I)c1)C(=O)O,inactive
9,CCCCCCC(O)CCCCCCCCCCC(=O)OC (stereo not given),inactive
10,Cc1ccc2c(c1)CCCN2,inactive
11,CC(=O)Oc1cccc(O)c1,inactive
12,CN1C(CSCC(F)(F)F)Nc2cc(Cl)c(S(N)(=O)=O)cc2S1(=O)=O (stereo not given),inactive
13,CC(C)(C)C(O)/C=C/c1ccc2c(c1)OCO2 (stereo not given),inactive
14,CC(=O)OCCC1CCCCC1,inactive
15,O=[N+]([O-])C1(Br)COCOC1,inactive
16,C=C(C)C(=O)OCCC(F)(F)C(F)(F)C(F)(F)C(F)(F)C(F)(F)C(F)(F)F,inactive
17,Nc1ccc(F)cc1,inactive
18,CCC(Cl)CC(Cl)C(Cl)C(Cl)C(Cl)C(C)Cl (stereo not given),inactive
19,COC(CC(C)CCCC(C)(C)O)OC (stereo not given),inactive
20,O=S(=O)(O)CO,inactive
